High-throughput results from PubChem.
M1 PAM = human M1 muscarinic receptor positive allosteric modulators, primary screen, CHO-K1 cells, Fluo-8 calcium fluorescence, 1536-well; Muscarinic acetylcholine receptor M1 (Homo sapiens), P11229; CHO-K1 hM1, ACh EC20; 0% = ACh EC20, 100% = maximal ACh; activation, % at 3 µM; actives 0.088% (n = 360,000); in the data active = activation above about 19%, passing the limit was not always enough
Target sequence (P11229 whole entry, looked up): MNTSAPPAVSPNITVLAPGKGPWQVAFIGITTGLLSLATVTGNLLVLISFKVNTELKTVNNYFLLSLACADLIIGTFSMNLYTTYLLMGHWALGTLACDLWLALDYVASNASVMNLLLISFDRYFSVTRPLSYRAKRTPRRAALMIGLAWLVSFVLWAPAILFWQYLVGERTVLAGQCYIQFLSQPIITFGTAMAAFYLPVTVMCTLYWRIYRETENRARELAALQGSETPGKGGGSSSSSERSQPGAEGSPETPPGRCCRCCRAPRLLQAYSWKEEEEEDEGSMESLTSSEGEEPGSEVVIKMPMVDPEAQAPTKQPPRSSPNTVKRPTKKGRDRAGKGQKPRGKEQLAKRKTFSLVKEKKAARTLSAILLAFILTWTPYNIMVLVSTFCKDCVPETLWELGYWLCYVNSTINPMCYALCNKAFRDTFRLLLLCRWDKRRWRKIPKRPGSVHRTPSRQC
M1 antag = human M1 muscarinic receptor antagonists, primary screen, CHO-K1 cells, Fluo-8 calcium fluorescence, 1536-well | Muscarinic acetylcholine receptor M1 (Homo sapiens), P11229 | CHO-K1 hM1, ACh EC80 antagonist | inhibition, % at 3 µM | actives 1.3% (n = 360,000);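 active = percent inhibition above its own plate's cutoff, namely the mean of that plate's compound wells plus 3 SD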;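 also: peak over basal fluorescence ratio during 140 s after agonist addition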
M1 ag = human M1 muscarinic receptor agonists, primary screen, Fluo-8 calcium fluorescence, CHO-K1 cells, HTS. Muscarinic acetylcholine receptor M1 (Homo sapiens), P11229. CHO-K1 hM1, agonist mode; 0% DMSO, 100% acetylcholine EC100. activation, % at 3 µM. actives 0.33% (n = 360,000);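 active = activation above the run's mean compound activation plus 3 SD, cut at about 16% in these data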;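 also: peak over basal fluorescence ratio within a 140 s kinetic read after compound addition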
CHO-K1 Ca antag = nonselective inhibitor or artifact in parental CHO-K1 cells; inhibition, % at 3 µM; actives 0.6% (n = 360,000); ATP-induced calcium, Fluo-8 fluorescence;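 active = inhibition above a per-plate cutoff, the plate's mean sample inhibition plus 3 SD, cut at about 24% in these data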
CHO-K1 Ca ag = counter-screen for M1 agonists: effect in parental CHO-K1 cells; Fluo-8 calcium fluorescence; scaled to maximal ATP response, vehicle zero; actives 0.48% (n = 360,000); activation, % at 3 µM; AID 602248, 2012; in the data active = activation above about 15%;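 also: untransfected CHO-K1 host cells lacking M1 receptor as counterscreen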
M1 PAM parental = nonselective calcium activators in parental CHO-K1 cells, primary screen, counter-screen for M1 PAM project, cell-based, Fluo-8 calcium fluorescence, full deck, 1536-well; AID 602247, 2012; activation, % at 3 µM; ATP EC20; 0% at ATP EC20, 100% at ATP max; actives 0.02% (n = 360,000);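 active = activation above the run cutoff, the mean activation of all test compounds plus 3 SD, cut at about 40% in these data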;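 also: peak over basal fluorescence ratio in a 140 s read after ATP addition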
A number is an active result; . = inactive; / = no result given. A selection: hits, their analogues and other compounds. The true share with any hit is near 2.3%.

SMILES	M1 PAM	M1 antag	M1 ag	CHO-K1 Ca antag	CHO-K1 Ca ag	M1 PAM parental
CCCCN1CC(C)(C)Oc2cccc(F)c2S1(=O)=O	.	.	.	.	.	.
Cc1ccc(OC(=O)c2ccc(Br)o2)cc1	.	.	30.5	.	27.3	.
Cc1ccc(NC(=O)COc2ccc(/C(N)=N/O)cc2)cc1C	.	.	.	.	.	.
O=S(=O)(Cc1ccccc1)C(CCCc1ccccc1)S(=O)(=O)Cc1ccccc1	.	.	.	.	.	.
CCC1Cc2[nH]c(=S)[nH]c(=O)c2C(c2ccc(F)cc2)O1 (stereo not drawn)	.	.	.	.	.	.
CCCCCC(=C/c1ccccc1)/C=N/Nc1ccc(S(=O)(=O)N2CCOCC2)cc1[N+](=O)[O-]	.	.	.	.	.	.
CC(=O)c1ccc(NC(=O)Nc2ccc(Cl)cc2)cc1	.	.	.	.	17	.
COc1ccc2cc(CCNC(=O)c3ccc(S(=O)(=O)N4CCCC4)cc3)c(=O)[nH]c2c1	.	.	.	.	.	.
COC(=O)c1ccc(OCCCCN(C)Cc2ccccc2)cc1	.	31.3	.	.	.	.
NC(=O)c1ccc(NC(=O)COC(=O)CCN=C2NS(=O)(=O)c3ccccc32)cc1	.	.	.	.	.	.
COc1ccccc1-n1c(=O)oc2ccc(Cl)cc2c1=O	.	.	.	.	19	.
C[C@]12CCC(=O)C=C1CC[C@@H]1[C@@H]2[C@@H](O)C[C@@]2(C)[C@H]1CC[C@]2(O)C(=O)COC(=O)CCC(=O)O	.	.	.	.	.	.
O=C(Nc1ccc2snnc2c1)Nc1cccc2ccccc12	.	.	17	29	.	.
Cc1cc2nc(C(C)(C)C)c(Cc3ccccc3)n2c(C)c1Br	.	.	.	.	.	.
CCCCOC(=O)Nc1sc2c(c1C(=O)OC)CCC2	.	.	.	.	.	.
CC[C@]1(C(=O)OC)[C@H]2C(=O)N(C)C(=O)[C@H]2[C@H]2CN=C(SC)N21	.	.	.	.	.	.
O=C1NC[C@@H](CCCCN2CCN(CCc3ccccc3)C(=O)C2=O)N(CCC2CCCCC2)C1=O	/	/	/	.	.	.
O=C1CN(C(=O)c2cc3ccccc3oc2=O)C(c2ccc(F)cc2)c2cc(F)ccc2N1 (stereo not drawn)	.	.	.	25	.	.
CC1CCCN(CCCNC(=O)c2ccc3c(c2)N(Cc2cccc(Cl)c2)C(=O)c2ccccc2S3=O)C1 (stereo not drawn)	.	40	.	.	.	.
Cn1c(/C(C#N)=C/c2ccc(-c3ccc(S(N)(=O)=O)cc3)o2)nc2ccccc21	.	.	.	.	21.7	.
COC(=O)[C@]1(Cc2ccccc2)N[C@H](CN(C)C(=O)c2ccc(F)cc2)[C@@H]2C(=O)N(C)C(=O)[C@@H]21	26.8	.	.	.	.	.
COc1ccc(S(=O)(=O)Nc2ccc(Cc3ccncc3)cc2)cc1C	.	38.9	.	.	.	.
COC(=O)c1ccc(CNC(=O)c2cc(S(=O)(=O)NCc3ccccc3)ccc2C)cc1	.	.	.	24	.	.
COc1cc(/C=C2\CC/C(=C\c3ccc(OCCO)c(OC)c3)C2=O)ccc1OCCO	.	.	32.4	.	30.6	.
CCC(=O)c1cn(CC(=O)Nc2ccccc2)c2ccccc12	.	.	.	25.5	.	.
SMILES	M1 PAM	M1 antag	M1 ag	CHO-K1 Ca antag	CHO-K1 Ca ag	M1 PAM parental
CC(C)NC(=O)CN1CCN(Cc2nc(C(c3ccccc3)c3ccccc3)no2)CC1	.	52	.	.	.	.
O=C(NCCCN1CCOCC1)c1ccc2c(c1)N(Cc1cccc(Cl)c1)C(=O)c1ccccc1S2=O (stereo not drawn)	.	.	.	.	.	.
COc1ccccc1C(=O)O/N=C1/CCCc2c1ccc(OC)c2[N+](=O)[O-]	.	.	.	.	.	.
Cc1cnc(NC(=O)COc2ccccc2)s1	.	.	.	25.1	.	.
CC(C)(C)[C@H]1COC(=O)CC/C=C\C[C@@H](CC(=O)N(CCO)Cc2ccccc2)C(=O)N1	.	.	.	.	.	.
Cc1ccc(-c2c[n+](CC(=O)N3c4ccccc4Sc4ccccc43)c3n2CCC3)cc1	.	99.8	.	.	.	.
CCOc1ccc(CCN2C(=O)c3ccc(C(=O)O)cc3C2=O)cc1OCC	.	.	.	.	.	.
CCN1CCN(C(=O)N(c2ccccc2)c2ccccc2)CC1	.	42.4	.	.	.	.
O=C(O)CN=C(NS(=O)(=O)c1ccccc1)c1ccccc1	.	.	.	.	.	.
Cc1cc(C(=O)CSc2nc3ccccc3[nH]2)c(C)n1Cc1ccco1	.	40.1	.	26.6	.	.
O=C(CCCOc1ccccc1)NC(=S)Nc1ccccc1	.	.	.	.	.	.
COc1ccc(NS(=O)(=O)c2ccc(OCC(=O)N3CCCC3)cc2)cc1	.	.	.	.	17	.
O=C(Nc1ccc(Br)c(Cl)c1)c1ccco1	.	.	.	.	.	.
Cc1c(N2C(=O)c3ccc4c5c(ccc(c35)C2=O)CC4)c(=O)n(-c2ccccc2)n1C	.	.	.	.	.	.
C[C@H](CO)N1C[C@H](C)[C@@H](CN(C)S(=O)(=O)c2cn(C)cn2)Oc2c(NS(=O)(=O)c3cccs3)cccc2C1=O	.	.	.	.	.	.
Cc1ccc(-c2nc3c(c(SCC(=O)N4CCOCC4)n2)COC(C)(C)C3)cc1	.	.	.	.	.	.
CC(C)(C)OC(=O)NCCc1nnc(SCC(=O)Nc2ccc(Br)cc2)o1	.	.	.	.	29	.
CCCN(CCC)CCCNC(=O)c1ccc2c(c1)N(CC)C(=O)c1ccccc1S2=O (stereo not drawn)	.	44	.	.	.	.
COc1cccc(CN2CCCN(S(=O)(=O)c3ccc(Br)cc3)CC2)c1	.	37.3	.	.	.	.
CCc1cccc(NS(=O)(=O)c2csc(C(N)=O)c2)c1	.	.	.	.	16.3	.
CCCCOC(=O)c1ccc(O)cc1	.	.	.	.	.	.
Cn1c2ccccc2c(=O)c2c(=O)n(C3CCCCC3)c(-c3ccco3)nc21	.	.	18.8	.	24.3	.
O=C(O)/C=C/C(=O)N1CCN(S(=O)(=O)c2cc(C(F)(F)F)ccc2Cl)CC1	.	.	.	.	.	.
